# From PubChem BioAssay
# The list is not random: actives were taken first. Their share in the collection is about 3.4%.
# GPR151 activ: human GPR151 activation | Q8TDV0 | PathHunter beta-arrestin GPR151 cells, luminescence | activation, % at 11.2 µM | actives 1% (n = 650,000); in the data active means activation above about 4.9%
# Target sequence (Q8TDV0 whole entry, looked up): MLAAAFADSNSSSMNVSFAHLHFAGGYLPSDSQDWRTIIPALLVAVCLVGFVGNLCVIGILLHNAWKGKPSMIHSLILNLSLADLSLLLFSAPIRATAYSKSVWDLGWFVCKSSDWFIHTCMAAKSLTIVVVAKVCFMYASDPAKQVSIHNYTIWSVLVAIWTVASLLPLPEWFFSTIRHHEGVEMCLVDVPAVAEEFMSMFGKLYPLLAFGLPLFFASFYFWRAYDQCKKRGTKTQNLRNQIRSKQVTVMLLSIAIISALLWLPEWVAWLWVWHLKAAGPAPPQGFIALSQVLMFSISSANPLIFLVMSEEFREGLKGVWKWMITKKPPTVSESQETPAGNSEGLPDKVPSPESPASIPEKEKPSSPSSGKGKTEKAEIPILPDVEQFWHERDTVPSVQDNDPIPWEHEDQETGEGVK
# FBW7 activator: activators of human E3 ligase FBW7 | Q969H0 | AlphaScreen FBW7–phospho-cyclin E peptide binding, activator screen | normalized activity (activation), % at 26.1 µM | actives 0.13% (n = 650,000); in the data active means normalized activity above about 1.9%;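 further: purified mutant Fbw7 with reduced substrate affinity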
# MITF inh: inhibitors of human MITF | O75030 | AlphaScreen MITF homodimerization, bead proximity signal | inhibition, % at 2.6 µM | actives 0.91% (n = 650,000); in the data active means inhibition above about 50%
# TEAD-YAP inh: TEAD-YAP interaction inhibition; HEK-TIYL cells, TEAD-Gal4/YAP UAS-luciferase luminescence; inhibition, % at 9.12 µM; actives 1.4% (n = 640,000); AID 1259422; in the data active means inhibition above about 32%
# GPR151 confirm: confirmation of human GPR151 activators; shares compounds with GPR151 activ; 6,700 tested, under 10 active; GPR151 PathHunter beta-arrestin cells, luminescence, 90 min; % of EA-reagent control over plate median; AID 1508609; activation, % at 11.2 µM;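 active means mean percent activation across replicates above the confirmation screen cutoff of 4.91%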
# GPR119 counter: GPR119 activation, counter-screen for GPR151 activators. shares compounds with GPR151 activ. GPR119 PathHunter beta-arrestin cells, luminescence, 90 min; 0 = compound-well median, 100 = enzyme-acceptor control. activation, % at 11.2 µM. actives 0.3% (n = 6,700). AID 1508611;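 active means mean percent activation in the counterscreen above 29.09%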;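 further: counterscreen on off-target GPR119 to flag nonselective hits from the GPR151 activator screen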
# Hits are given with their value; 0 = inactive; - = no result shown; ! = not confirmed by another sample.
SMILES,GPR151 activ,FBW7 activator,MITF inh,TEAD-YAP inh,GPR151 confirm,GPR119 counter
O=C(Nc1ccc(Br)cc1F)NC1CC(=O)N(c2ccc(F)cc2)C1 (centres undefined),0,0,0,0,-,-
CCN(CCCNC(=O)c1cc(-c2ccccn2)nc2ccccc12)c1cccc(C)c1,8.0,0,0,0,0,0
CCC1=NN2C(=N)/C(=C/c3cccc(OCCOc4ccccc4C)c3)C(=O)N=C2S1,0,0,0,0,-,-
Cn1c(CO)nc2cc(N=Cc3cccc(O)c3O)ccc21,0,0,0,0,-,-
COc1ccc(OC)c(/C=C2\SC(=Nc3ccccc3)NC2=O)c1,0,0,0,0,-,-
O=C(NCCN1CCOCC1)/C(=C/c1cccnc1)NC(=O)c1ccccc1,0,0,0,0,-,-
CCOC(=O)c1cc2c(nc1C)-c1ccccc1C2=O,0,0,0,0,-,-
COC(=O)c1cccc(Nc2nc(C)cc(C)n2)c1,12,0,0,0,0,0
O=C(O)c1cccc2c1NC(c1ccc(Br)cc1)C1CC=CC21 (centres undefined),0,0,0,0,-,-
Cn1cnnc1SCCNC(=O)c1ccc(OCC(=O)C2CC2)cc1,6.9,0,0,0,0,0
COc1ccc(-c2nc(SCC(=O)Nc3ccc4c(c3)OCO4)n[nH]2)cc1,6.5,0,0,0,0,0
COc1ccc(CC2(C)OC(c3ccncc3)=NN2C(C)=O)cc1 (centres undefined),0,0,0,0,-,-
CCOC(=O)/C(=C\c1ccccc1OCC)C(=O)CN1C(=O)c2ccccc2S1(=O)=O,0,0,0,0,-,-
COc1ccc(-c2nnc(SCC(=O)c3ccccc3F)o2)cc1,0,0,0,0,-,-
CCN(CC)CCn1c(N)c(C(=O)Nc2ccccc2C)sc1=S,6.0,0,0,0,0,0
N#Cc1ccc(NC(=O)c2cc(-c3ccc(Cl)cc3)on2)cc1,0,0,0,0,-,-
CCN(CC)CCN1C(=O)c2ccccc2NC1c1ccc2c(c1)OCO2 (centres undefined),5.3,0,0,0,0,0
CC(Oc1ccc2c(=O)c(Oc3ccccc3Br)coc2c1)C(=O)OC1CCCCC1 (centres undefined),0,0,0,0,-,-
CCOc1ccc(NC(=O)CSC2=C(C#N)C(c3ccco3)C(C(=O)Nc3ccccc3)=C(C)N2)cc1 (centres undefined),5.0,0,0,0,0,0
O=C(CSc1nnnn1-c1ccc(F)cc1)NCc1ccccc1C(=O)O,10,0,0,0,0,0
O=C(COC(=O)c1ccco1)Nc1ccc2c(c1)OCO2,5.5,0,0,0,0,0
CC[n+]1c(C)n(CCCS(=O)(=O)O)c2cc(C#N)ccc21,0,0,0,0,-,-
COc1ccc(/C=C2\SC(=S)N(c3ccc(O)c(C(=O)O)c3)C2=O)cc1,0,0,0,0,-,-
O=[N+]([O-])c1c(Nc2ccc(Br)cc2F)ccc2nonc12,5.0,0,0,0,0,0
Cc1cccc(NS(=O)(=O)c2cn(C)c(=O)n(C)c2=O)c1,5.9,0,0,0,0,0
SMILES,GPR151 activ,FBW7 activator,MITF inh,TEAD-YAP inh,GPR151 confirm,GPR119 counter
CCCCN1C(=O)C2C(C(=O)Nc3ccc(C)c(Cl)c3)C3C=CC2(O3)C1C(=O)NC1CCCCC1 (centres undefined),9.6,0,0,0,0,0
CCN(Cc1ccco1)C(=O)Cn1nc2n(Cc3ccccc3F)c3ccccc3n2c1=O,6.6,0,0,0,0,0
COc1ccc(NC2=CC(=O)CCC2)c(OC)c1,7.8!,0,0,0,0,0
CCN1CCN(S(=O)(=O)c2ccc(OC)c(I)c2)CC1,11.4,0,0,0,0,0
CCCC1CCC(c2ccc(-c3noc(-c4ccc(OC)cc4)n3)cc2)CC1 (centres undefined),0,0,0,0,-,-
COC(=O)C1=CN(C2CC2)C=C(C(=O)OC)C1c1cccc(OC)c1,5.5,0,0,0,0,0
O=C(CCC(=O)Nc1ccc(I)cc1)N/N=C/c1ccc(F)cc1,6.6,0,0,0,0,0
O=C(CCCc1ccccc1)Nc1ccc(Br)cc1C(=O)O,5.9,0,0,0,0,0
Cn1c(-c2ccccc2)c(C(C[N+](=O)[O-])c2ccc(C(F)(F)F)cc2)c2ccccc21 (centres undefined),0,0,0,0,-,-
COc1cccc(C(=O)Nc2nc3ccc(SC)cc3s2)c1OC,5.0,0,0,0,0,0
CN1CCN(c2ccccc2NC(=O)c2ccc([N+](=O)[O-])o2)CC1,5.7,0,0,0,0,0
CC(=O)N1CCN(C(=O)CC2(c3cccc(F)c3)CC(=O)N(C3CCCC3)C2=O)CC1 (centres undefined),0,0,0,0,-,-
